# PubChem BioAssay AID1851 (National Center for Advancing Translational Sciences (NCATS), 2009)
# In all, about 16,000 compounds went through this assay and about 5,700 (36%) were called active. Not shown: some 24% with an inconclusive outcome. This is one part of the list. Unmarked numbers belong to inactive results. Calls come from the whole dose curve; as a rule, active = well fitted curve in the direction sought with a large enough effect; inconclusive = small, poorly fitted or top-dose-only effect, or effect the other way; inactive = no such curve, though single readings can be large or run the other way.
# Biological target: Cytochrome P450 1A2 (Homo sapiens) (UniProt P05177)
# Sequence (P05177 whole entry, looked up): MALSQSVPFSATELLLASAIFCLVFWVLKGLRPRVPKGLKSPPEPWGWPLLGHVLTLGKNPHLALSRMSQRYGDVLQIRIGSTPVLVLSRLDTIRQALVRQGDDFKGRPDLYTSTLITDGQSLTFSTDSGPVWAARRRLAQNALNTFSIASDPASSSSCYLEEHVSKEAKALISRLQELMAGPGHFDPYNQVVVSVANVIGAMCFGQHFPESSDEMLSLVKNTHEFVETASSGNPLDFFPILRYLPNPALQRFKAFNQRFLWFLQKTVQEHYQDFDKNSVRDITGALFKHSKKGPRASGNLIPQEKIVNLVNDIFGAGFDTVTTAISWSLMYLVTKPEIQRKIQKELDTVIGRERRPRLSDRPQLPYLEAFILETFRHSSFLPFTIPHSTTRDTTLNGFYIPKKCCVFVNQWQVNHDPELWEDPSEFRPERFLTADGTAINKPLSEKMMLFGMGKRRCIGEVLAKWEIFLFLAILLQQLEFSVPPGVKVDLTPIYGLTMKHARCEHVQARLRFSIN
# Experiment: Cytochrome panel assay with activity outcomes
# Details: recombinant CYP, pro-luciferin dealkylation, luminescence, p450-cyp1a2; series mostly up to 57.1 µM; activity, negative = inhibition: at the top concentration
# Experimental: The P450 gene superfamily is involved in the metabolism and clearance of xenobiotics. This assay used various human CYP P450 isozymes to measure the dealkylation of various pro-luciferin substrates to luciferin. The luciferin is then measured by luminescence after the addition of a luciferase detection reagent. Pro-luciferin substrate concentration in the assay was equal to its KM for its CYP P450 isozyme. Inhibitors and some substrates limit the production of luciferin, and decrease measured luminescence.
# NCGC Assay Protocol Summary:
# 1, Reagent, 2 uL, Isozyme and Pro-Luciferin
# 2, Library compounds, 23 nl, 40 uM to 0.24 nM dilution series
# 3, Controls, 23 nl, Isozyme specific inhibitor
# 4, Reagent, 2 uL, NADPH regeneration solution
# 5, Incubation time, 60 min, Isozyme specific temperature
# 6, Reagent, 4ul, Detection reagent
# 7, Incubation time, 20 min, Isozyme specific temperature
# 8, Detection, 1 sec, ViewLux luminescent read
# The luciferase-based P450-GloTM Screening Systems were obtained from Promega (Madison, WI) for CYP 1A2 (V9770), CYP 2C9 (V9790), CYP2 C19 (V9880), CYP 2D6 (V9890), and CYP 3A4 Luciferin-PPXE (V9910) and were adapted for 1,536-well microplates and an automated protocol. The control compounds furafylline for 1A2 (F124), sulfaphenazole for CYP 2C9 (S0758), ketoconazole for CYP 2C19 (K1003), quinidine for 2D6 (Q3625), and ketoconazole for 3A4 (K1003) were purchased from Sigma Aldrich (St. Louis, MO). Recombinant P450 enzymes were obtained from baculovirus constructs expressed in insect cells (BD/Gentest).
# Medium-binding white solid Kalypsys plates used. Mixtures kept on ice. 1A2: 10 nM 1A2, 100 uM Luc-ME, 100 mM KPO4; 2C9: 10 nM 2C9, 100 uM Luc-H, 25 mM KPO4; 2C19: 5 nM 2C19, 10 uM Luc-H EGE, 50 mM KPO4; 2D6: 5 nM 2D6, 30 uM Luc-ME EGE, 100 mM KPO4; 3A4: 10 nM, 25 uM Luc-PPXE. All amounts are reflected in their final concentration, working concentration is 2x.
# NADPH regeneration solution: 1.3 mM NADP+, 3.3 mM glucose-6-phosphate, 3.3 mM MgCl2, 0.4 U/mL glucose-6-phosphate dehydrogenase for all isozymes, 200 mM KPO4 for 3A4. Mixture prepared at RT but kept on ice during automated run.
# RT incubation in auxilliary plate hotel for 1A2, 2D6, and 3A4; 37C for 2C9 and 2C19.
# Keywords: P450, CYP1A2, CYP2C19, CYP2C9, CYP2D6, CYP3A4, Luciferase, MLSMR, MLSCN, NIH Roadmap, qHTS, NCGC
# % is set by controls: 0 for no effect and ±100 for the full control effect.
Structure (SMILES),AC50,"activity, negative = inhibition"
COc1cnc(NS(=O)(=O)c2ccc(N)cc2)nc1,,-7.79% [at 25.6 µM]
COc1ccc(-c2cc(-c3cc(F)ccc3O)[nH]n2)cc1OC,6.31 µM (active),
O=C(O)[C@@H](O)[C@@H](O)[C@H](O)[C@H](O)CO,,-5.55% [at 2.29 µM]
COc1ccccc1CNc1cc(-c2ccccc2C)ncn1,5.01 µM (active),
CC(C)=NOC[C@@H](O)COCc1ccco1,,4.83% [at 11.4 µM]
CN[C@@H]1[C@H](O[C@@H]2O[C@H](CO)[C@@H](N)[C@H](O)[C@@H]2O)O[C@H]2C[C@@H](N)[C@@H](O[C@H]3[C@@H](O)[C@H](O)[C@H](N)C[C@@H]3N)O[C@H]2[C@H]1O,,-8.22% [at 25.6 µM]
Cc1ccc(-n2c(C)nc3c(cnn3-c3ccc(F)cc3)c2=O)cc1C,2.51 µM (active),
CSCC[C@H](NC(=O)CC(C)(C)C)c1nc2ccccc2[nH]1,,-6.75%
O=[N+]([O-])c1cccc2c[nH]nc12,2.51 µM (active),
O=C1CCCC2=C1C(c1ccc(OS(=O)(=O)c3ccc(Cl)cc3)cc1)C1=C(CCCC1=O)O2,,-1.84%
C[C@@](O)(CNS(=O)(=O)c1ccccc1)c1ccccc1,,-17.4% [at 11.4 µM]
CCCNC(=O)OC[C@@H]1O[C@H](CCO/N=C(\C)CCC(=O)OC[C@@H]2O[C@H](c3ccccc3)C=C[C@@H]2Oc2ccc(OC)cc2)C=C[C@@H]1Oc1ccc(OC)cc1,,-2.5% [at 11.4 µM]
O=c1c2c(-c3cccs3)csc2[nH]c(=S)n1-c1ccccc1,12.6 µM (active),
CCN1C(=O)CC(N2CCN(CC(=O)NC(C)C)CC2)C1=O (configuration not stated),,6.61%
Fc1ccc(Nc2ncncc2-c2ccoc2)cc1,0.316 µM (active),
Nc1cc(=O)[nH]c(SCC(=O)Nc2ccc(S(=O)(=O)N3CCOCC3)cc2)n1,,-6.97%
NCCNC(=O)c1ncsc1-c1cccc(F)c1,10 µM (active),
Cc1cccc(NC(=S)NNC(=O)CC(C)O)c1C (configuration not stated),,-22.8%
c1ncc(-c2ccoc2)c(NC2CC2)n1,15.8 µM (active),
CC1(C)S[C@@H]2[C@H](NC(=O)[C@@H](N)c3ccccc3)C(=O)N2[C@H]1C(=O)O[C@H]1OC(=O)c2ccccc21,,-13% [at 25.6 µM]
Cc1cc(-c2c(C)[nH]n(-c3ccccc3)c2=O)n(-c2ccccc2)n1,,-7.47%
Cc1ccc(N2C(=O)C(Cl)=C(NCc3ccccc3)C2=O)c(C)c1,11.2 µM (active),
Cc1ccc(-n2[nH]c(=O)c3cccnc32)cc1,2.51 µM (active),
COc1ccc(NC(=O)CSc2nnc(CNC(=O)c3ccco3)n2-c2ccccc2OC)cc1,,-12.4%
O=C(O)C[C@H](NC(=O)CP(=O)(O)O)C(=O)O.[NH-][C@@H]1CCCC[C@@H]1[NH-].[Pt],,-15.5% [at 11.4 µM]

Structure (SMILES),AC50,"activity, negative = inhibition"
Cc1cc2sc(C)[n+](CCCOS(=O)(=O)O)c2cc1C,,-10.3% [at 11.4 µM]
C[C@H]1CC[C@H]2C(=O)N[C@H](Cc3ccccc3)C(=O)N2[C@@H]1c1ccccc1,,-2.57% [at 11.4 µM]
O=C(O)c1cccc(OCCO)c1,,-14.7% [at 11.4 µM]
CN(C)C(=O)c1ccc(-c2cncnc2NCCN2CCOCC2)cc1,,-17.9%
COC(=O)Nc1ccc2[nH]cc(CCNC(C)=O)c2c1,0.316 µM (active),
COc1ccc2c(=O)c(-c3ccccc3)c(C)oc2c1,2.51 µM (active),
O=C(Nc1ccccc1)c1ccccc1CC[N+](=O)[O-],15.8 µM (active),
CCCN(/C=N/c1sc2c(c1C#N)CCCCC2)CCC,14.1 µM (active),
Cc1ccccc1N1CCN(C(=O)c2ccccc2NC(=O)/C=C\C(=O)O)CC1,,0.682%
O=c1c(-c2ccccc2)nc2cncnc2n1-c1ccccc1,5.01 µM (active),
CCCN(CCC)CCCNS(=O)(=O)c1cc(Br)cc2c1N(C(C)=O)CC2,,-17.8%
CCOC(=O)c1ccc(N2C(=O)CC(Nc3ccc(CCO)cc3)C2=O)cc1 (configuration not stated),,6.03%
O=C(c1csnn1)N1CCC2(CCCN(Cc3ccccc3)C2)CC1,,-7.35%
Nc1[nH]nc2nc3ccccc3nc12,0.316 µM (active),
Cc1cccc(N/C(N)=N/c2nc(C)cc(C)n2)c1,12.6 µM (active),
Cc1ccc(-n2ncc3c2ncn2nc(-c4ccco4)nc32)c(C)c1,,-23.9%
COc1ccc(NC(=O)N2CC[C@@]3(CCCN(C(=O)c4cnccn4)C3)C2)cc1,,-18.8%
c1ccc(C2OCC3(CO2)COC(c2ccccc2)OC3)cc1 (configuration not stated),,-11.4%
CCN1CCN(C(=O)C2c3cc(OC)c(OC)cc3C(=O)N3CCc4ccccc4C23)CC1 (configuration not stated),,-26.3%
CCc1ccccc1NC(=O)CSc1nc(-c2ccccc2)nn1C(=O)c1cccc([N+](=O)[O-])c1,3.16 µM (active),
COc1ccc(NC(=O)N2CC[C@@]3(CCCN(C(=O)c4cc(C(F)(F)F)cc(C(F)(F)F)c4)C3)C2)cc1,,-18.6%
O=C(c1cccc(F)c1)N1CCC2(CCCN(Cc3cc(C(F)(F)F)cc(C(F)(F)F)c3)C2)CC1,,-9.19%
CCC(=O)N1CCN(c2ccc(NC(=O)c3cccs3)cc2)CC1,,-9.21%
CCOC(=O)c1sc(N(Cc2ccccc2)C(=O)CN2C(=O)CN(C)C2=O)nc1C,20 µM (active),
COCC(=O)N1CCC[C@@]2(CCN(Cc3ccccc3)C2)C1,,-20.7%

Structure (SMILES),AC50,"activity, negative = inhibition"
Cc1ccc(OCC(=O)NNC(=O)CCC(=O)Nc2ccc(C)cc2C)cc1,,-2.46%
NC(=O)c1ccc(-c2ncc(-c3ccccc3)o2)cc1,0.631 µM (active),
NC(=O)c1cc[n+](CC2=C(C(=O)[O-])N3C(=O)[C@@H](NC(=O)Cc4cccs4)[C@@H]3SC2)cc1,,-15.1% [at 25.6 µM]
CC(C)[C@@H](OCc1ccccc1)[C@H](C)/C=N\OC[C@@H](O)[C@@H]1O[C@@H]2OC(C)(C)O[C@@H]2[C@H]1O,,-0.825% [at 11.4 µM]
O=C(/C=C\C=C/c1ccc2c(c1)OCO2)N1CCCCC1,3.16 µM (active),
CN(C)c1ccc(-c2cncnc2NCc2cccs2)cc1,0.398 µM (active),
CC(C)(C)OC(=O)COc1cc(OCC(=O)OC(C)(C)C)c2c(=O)cc(-c3ccccc3)oc2c1,,-27.5%
CC(C)n1nnnc1-c1cc(Cl)cc(Cl)c1,8.91 µM (active),
CNC(=S)N1CCN(c2ccccc2OC)CC1,7.08 µM (active),
O=C(NC1CCCCC1)C(c1ccccc1)N1CCOCC1 (configuration not stated),,-9.96%
C[C@@H](Cc1cccc(C(F)(F)F)c1)NCCOC(=O)c1ccccc1,0.794 µM (active),
C/C(CCC(=O)OC[C@@H]1O[C@H](C#Cc2ccccc2)C=C[C@@H]1Oc1ccc(C)cc1)=N/OC[C@@H](C)[C@H](OCc1ccccc1)C(C)C,,-1.97% [at 11.4 µM]
Cc1noc(C)c1-c1nc(N2CCOCC2)c2ccccc2n1,0.316 µM (active),
CCN(c1ccc(NC(=O)COC(=O)c2ccc3ccccc3n2)cc1)C(C)C,2.51 µM (active),
COCCn1c(=O)c(-c2cccc(F)c2)nc2cncnc21,2 µM (active),
O=C(Nc1ccccc1)N1CC2(CCN(C(=O)c3ccco3)CC2)C1,,6.85%
Cc1sc(NC(=O)/C=C/c2ccc(C(C)C)cc2)c(C#N)c1C,,-4.52%
Cc1ccc(-n2c(=O)c3sccc3n(CC(=O)NCc3ccco3)c2=O)cc1F,,10.2%
COCCCNC(=O)C1CC(=O)N(Cc2ccc(OC)cc2)C1 (configuration not stated),,-4.01%
O=C(OCc1ccccc1)/C(=C/c1ccc(Cl)cc1)NC(=O)c1ccccc1Cl,0.891 µM (active),
FC(F)(F)c1cc(C(F)(F)F)c2ccc(N/N=C/c3cccc(Cl)c3)nc2n1,2.51 µM (active),
Cc1cccc(-n2c(Cn3nc(C)c([N+](=O)[O-])c3C)n[nH]c2=S)c1,,1.39%
O=C(N/N=C/c1ccccn1)c1ccco1,15.8 µM (active),
CC(=O)[C@H]([C@@H](c1ccccc1)N1CCOCC1)N1CCOCC1,,2.19% [at 11.4 µM]
COc1ccc(CNc2ncncc2-c2ccccc2C(F)(F)F)c(OC)c1,15.8 µM (active),

Structure (SMILES),AC50,"activity, negative = inhibition"
COc1ccc2c(c1)c(CC(=O)O)c(C)n2Cc1ccc(Cl)cc1,31.6 µM (active),
COc1ccc(/C=C/C(=O)Nc2nc(C)cc(C)n2)cc1OC,5.01 µM (active),
S=C(NCCSCc1c(Cl)cccc1Cl)Nc1ccccc1,1.41 µM (active),
O=C(NC(N1CCCC1)C(Cl)(Cl)Cl)c1ccccc1 (configuration not stated),11.2 µM (active),
CCNc1ncc2nc(-c3ccc(Cl)cc3)c(=O)n(C3CC3)c2n1,0.501 µM (active),
CC(C)C[C@H]1C(=O)N2CCC[C@@H]2[C@]2(O)O[C@](NC(=O)[C@@H]3C=C4c5cccc6[nH]c(Br)c(c56)C[C@H]4N(C)C3)(C(C)C)C(=O)N12,,-8.76%
O=CN[C@@H](Cc1cnc[nH]1)C(=O)O,,-8.82% [at 11.4 µM]
Cc1ccc(-n2nnnc2-c2cnc3ccc(Cl)cc3c2-c2ccccc2)cc1,,-12.6%
O=C(O)CN(CCOCCOCCN(CC(=O)O)CC(=O)O)CC(=O)O,,-12.6%
CN(Cc1ccco1)c1nc(-c2ccoc2)nc2ccccc12,0.398 µM (active),
Cc1ccc2nc(-c3ccc(NC(=O)Cc4cccs4)cc3)[nH]c2c1,0.631 µM (active),
N#Cc1cccc(NC(=O)N2CCC3(CC2)CCN(C(=O)c2cccc(F)c2)CC3)c1,,-1.29%
C#CCSc1nnc(-c2sc(-c3ccccc3)nc2C)n1C,4.47 µM (active),
CS(=O)(=O)c1nc2ccccc2n1Cc1ccccc1,11.2 µM (active),
S=C(Nc1ccc2cn[nH]c2c1)Nc1ccc2cn[nH]c2c1,0.126 µM (active),
O=C(NCC1COc2ccccc2O1)C1CCN(S(=O)(=O)c2cccc3nsnc23)CC1 (configuration not stated),,-7.72%
Cc1nc2c3cnn(-c4ccc(C)c(C)c4)c3ncn2n1,8.91 µM (active),
Cc1cccc(C)c1OCC(O)CNC(C)(C)C (configuration not stated),,-6.86%
CCN(CC)CCNc1ccc(CO)c2sc3ccccc3c(=O)c12,0.126 µM (active),
O=[N+]([O-])c1cccc2cn[nH]c12,2.51 µM (active),
CC(C)c1cccc2nc3c(c([Si](C)(C)C)c12)Cn1c-3cccc1=O,15.8 µM (active),
CC[N+](CC)(CC)CC[C@](O)(c1ccccc1)C1CCCCC1,,-11.1% [at 25.6 µM]
